This is part of a sample that, as a whole, favours compounds with a hit. Of some 83,000 tested, about 20% had one in any assay.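 48-hour exposure, single concentration, 96-well plates; percent growth endpoint where 0 means no net growth. Active: below 10.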 A number with no mark means an inactive call. The source made the active and inactive calls.
Columns and labels:
Experiment in all cases: NCI-60 one-dose screen, 48 h (100 = growth as untreated, 0 = no growth, -100 = all killed)
DU-145 prostate = conditions: 10 µM
K-562 leukemia = conditions: 10 µM
MALME-3M melanoma = conditions: 10 µM
MDA-MB-231 breast = conditions: 10 µM
RXF 393 renal = conditions: 10 µM
SF-268 CNS = conditions: 10 µM
SF-539 CNS = conditions: 10 µM
UACC-257 melanoma = conditions: 10 µM
M14 melanoma = conditions: 10 µM
HCT-15 colon = conditions: 10 µM
HT29 colon = conditions: 10 µM
SNB-75 CNS = conditions: 10 µM
SNB-19 CNS = conditions: 10 µM
U251 CNS = conditions: 10 µM
PC-3 prostate = conditions: 10 µM
SK-MEL-5 melanoma = conditions: 10 µM
UACC-62 melanoma = conditions: 10 µM unless noted
LOX IMVI melanoma = conditions: 10 µM
SK-MEL-28 melanoma = conditions: 10 µM
SF-295 CNS = conditions: 10 µM

| Structure (SMILES) | growth (DU-145 prostate) | growth (K-562 leukemia) | growth (MALME-3M melanoma) | growth (MDA-MB-231 breast) | growth (RXF 393 renal) | growth (SF-268 CNS) | growth (SF-539 CNS) | growth (UACC-257 melanoma) | growth (M14 melanoma) | growth (HCT-15 colon) | growth (HT29 colon) | growth (SNB-75 CNS) | growth (SNB-19 CNS) | growth (U251 CNS) | growth (PC-3 prostate) | growth (SK-MEL-5 melanoma) | growth (UACC-62 melanoma) | growth (LOX IMVI melanoma) | growth (SK-MEL-28 melanoma) | growth (SF-295 CNS) |
| --- | --- | --- | --- | --- | --- | --- | --- | --- | --- | --- | --- | --- | --- | --- | --- | --- | --- | --- | --- | --- |
| Cc1ccc(S(=O)(=O)O)c(C)c1 | 108% | 98.8% | 88.4% | 116% | 117% | 114% | 101% | 108% | 101% | 104% | 103% | 82.8% | 109% | 97.1% | 99.1% | 105% | 120% | 95.3% | 106% | – |
| COC(=O)/C=C1\Sc2cc(F)ccc2NC1=O | 126% | 91.2% | 102% | 107% | – | 110% | 104% | 91% | 93.3% | 106% | 97.8% | 86.6% | 95% | 93.2% | 92.2% | 104% | 88.8% | 93.4% | 129% | 118% |
| CC(=O)c1ccc2c(ccc3ccccc32)c1 | 111% | 90.5% | 110% | 105% | – | 104% | 97.5% | 108% | – | 68.4% | 95.6% | 105% | 99.4% | 92.1% | 104% | 96.8% | 96.5% | 107% | 108% | 99.3% |
| CC1(O)OC(COc2ccc(Cl)cc2)COC1O (stereo not given) | 108% | 104% | 99.2% | – | 107% | 104% | 97.3% | 95.7% | 109% | 103% | 116% | 112% | – | 100% | 107% | 101% | 89.8% | 98.9% | – | 103% |
| Cc1cc2nc(CC(=O)c3cccc([N+](=O)[O-])c3)c(=O)[nH]c2cc1C | 100% | 73.7% | 98.5% | – | 107% | 98.1% | 88.2% | 97% | 81.4% | – | 68.2% | 96.1% | – | 95.1% | 68% | 97.9% | 65% | 72.8% | 97.7% | 75.4% |
| C=CCNc1nnc(C)s1 | 118% | 106% | 106% | 102% | – | 119% | 99.9% | – | 103% | 104% | 116% | 102% | 109% | 107% | 89.6% | 107% | 97.1% | 97.8% | 104% | 115% |
| O=[N+]([O-])c1ccc(-c2noc(-c3cccs3)n2)cc1 | 89.3% | 93.7% | 91.7% | – | 92% | 101% | 81.3% | 100% | 91.7% | 84% | 92.5% | 83.2% | – | 86.5% | 90.3% | 83.5% | – | 86% | 99.5% | 72.9% |
| CS(=O)CC1=NC(=N)N=C1CS(C)=O (stereo not given) | 111% | 99.4% | 98% | – | 107% | 106% | 99.5% | 86.6% | 105% | 102% | 109% | 97.7% | – | 98.1% | 98.7% | 99.3% | 98.4% | 96.7% | 108% | 98.1% |
| O=C1NC(=O)C2C(=O)NC(=O)C1C21CCc2ccccc21 (stereo not given) | 115% | 98.2% | 102% | – | 99.3% | 111% | 93.7% | 107% | 103% | 105% | 123% | 124% | – | 106% | 90.1% | 96.3% | 83.6% | 102% | 113% | 102% |
| CCOC(=O)c1cc(/C=C/c2ccc(Cl)cc2Cl)on1 | 30.6% | 5.36% (active) | 69.6% | – | -37.3% (active) | 89.1% | -48.5% (active) | 105% | 56% | -66.1% (active) | 1.53% (active) | 58.9% | – | 6.71% (active) | 44% | 92.3% | 48.7% | -90.1% (active) | 86.1% | 17.6% |
| Clc1ccc(-c2nnc(-c3cccc4ccccc34)o2)cc1 | 114% | 104% | 99.8% | – | 102% | 103% | 94.8% | 78% | 103% | 80.1% | 89.3% | 76.8% | – | 90.2% | 82.4% | 93.7% | – | 84.2% | 107% | 110% |
| CC(C)=C(NC(=O)c1ccccc1)C(=O)O | 106% | 102% | 99% | – | 103% | 96.1% | 110% | 97.5% | 108% | – | 99.6% | 108% | – | 114% | 87.8% | 99% | – | 101% | 108% | 116% |
| O=C(N/N=C\c1cc(Br)cc(Br)c1O)N/N=C/c1cc(Br)cc(Br)c1O | 75.2% | 22.9% | 70.2% | 72% | – | 51.1% | 35.5% | – | 55.2% | 33.6% | 105% | 49% | 68.2% | 46.1% | -1.34% (active) | 45.3% | 39% | 50.5% | 81.9% | 6.45% (active) |
| COC(=O)c1cc(-c2ccc(Cl)c(Cl)c2)[nH]c(=O)c1C#N | 108% | 108% | 89.1% | – | 109% | 102% | 101% | 98.4% | 99.2% | 96.3% | 107% | 99.2% | – | 97.3% | 102% | 98.9% | 90.9% | 101% | 100% | 96.1% |
| Cc1cc2nc(CC(=O)c3ccccc3)c(=O)[nH]c2cc1C | 112% | 90.1% | 101% | – | 101% | 108% | 95.6% | 106% | – | 87.7% | 97.5% | 117% | – | 95.4% | 88.4% | 96.1% | 74.9% | 96.2% | 109% | 89.8% |

Source: PubChem BioAssay (NCI)
